Among all 340,000 compounds or so, about 8,500 (2.5%) were called active. For the sample, actives were picked, then their nearest neighbours and some compounds at random. Unmarked numbers belong to inactive results.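 The calls were made as follows: active = melting temperature shift of at least 10% of the positive control shift, at one fixed dose; inactive = the rest.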
Each compound was assayed on Glutamate receptor ionotropic, NMDA 3A (GRIN3A) ligand-binding domain (assay: NR3A LBD thermal stabilization by compounds – biophysical, differential scanning fluorimetry, uHTS, primary screen (AID 1259313)). Conditions: at 25 µM, hits give high values, 0% = protein alone, 100% = glycine-bound protein.

Structure (SMILES)	Tm shift relative to glycine control
COc1ccc(CCNC(=O)Cc2ccc(C)cc2)cc1OC	-3.8%
CCOC(=O)c1ccc(NC(=O)CNC(=O)c2ccco2)cc1	-0.36%
COc1ccc(Br)cc1C(=O)Nc1cccc(C)c1C	-2.13%
CC(C)(C)c1ccc(/C=C/C(=O)NCCCn2ccnc2)cc1	-0.74%
CC(C)c1c(C(=O)N/N=C/c2ccccc2C(=O)O)nnn1-c1nonc1N	-7.76%
N#Cc1ccccc1NC(=O)c1cccc(COc2ccc(Cl)cc2Cl)c1	7.12%
Cc1ccc(C(=O)N2CCN(S(=O)(=O)N3CCOCC3)CC2)cc1	-1.26%
CC(/C=N/NC(=O)c1cc(-c2ccc3ccccc3c2)n[nH]1)=C\c1ccco1	16.4% (active)
Cc1ccc(N2C(=O)C(CC(=O)Nc3cccc(F)c3)N(CCc3ccncc3)C2=O)cc1 (configuration not stated)	0.4%
CCOC(=O)c1ccc(NC(=O)c2nc[nH]c2C(=O)NCc2ccccc2)cc1	-1.27%
O=C(COC(=O)c1cc(=O)[nH]c2ccccc12)NCc1cccc(Cl)c1	-0.85%
CCOC(=O)C1CCN(CC(=O)Nc2ccc(OC)c(S(=O)(=O)N3CCCCC3)c2)CC1	0.25%
Cc1cc(NS(=O)(=O)c2ccc(NC(=O)c3cccnc3)cc2)nc(C)n1	-0.7%
COCCNC(=S)N/N=C/c1c(C)[nH]c2ccccc12	-4.38%
CCN1C(=O)C(C(=O)NC(C)c2ccccc2)C2CC1(C)Oc1ccccc12 (configuration not stated)	-1.26%
C=CCC1(CC=C)CCCN1C(=O)c1cc(COc2ccc(-n3cncn3)cc2)on1	1.48%
CN(CC(=O)Nc1ccccc1[N+](=O)[O-])Cc1ccc(Br)cc1	-2.8%
O=C(NCc1ccco1)C(c1ccncc1)N(C(=O)Cn1nnc2ccccc21)c1ccccc1 (configuration not stated)	-1.69%
Cc1cc(C)cc(NC(=O)Cn2cnc3c(nnn3Cc3ccc(F)cc3)c2=O)c1	3.35%
O=c1[nH]c2c(c(=O)n1-c1ccccc1)CCO2	1.26%
CCOn1c(SC(C)C)nc2ccccc2c1=O	-0.18%
CCC1CCCCN1CCNS(=O)(=O)c1ccc2c(c1)CCN2C(C)=O (configuration not stated)	-1.49%
CCc1nc(Nc2ccc3nccnc3c2)c2oc3ccccc3c2n1	-14.2%

Structure (SMILES)	Tm shift relative to glycine control
O=C(O)c1cscn1	-2.23%
COC(=O)c1ccccc1NC(=O)Cc1ccccc1OC	-0.63%
CC(C)C(=O)NCc1cc(-c2ccc(Cl)cc2)no1	0.32%
Cc1cc(C)c2cc(CN(Cc3cccs3)Cc3nnnn3CC3CCCO3)c(=O)[nH]c2c1 (configuration not stated)	-5.51%
C/C(Cc1ccccc1)=N\NC(=O)CNC(=O)c1cccc(Br)c1	-3.32%
O=C(/C=C(O)/C=C/c1ccc(O)cc1)/C=C/c1ccc(O)cc1	19% (active)
O=C(O)CSc1c2c(nc3cc(C(=O)Nc4cccc(C(F)(F)F)c4)ccc13)CCCC2	-1.44%
COc1ccccc1C(=O)OCC(=O)NCCNC(=O)COC(=O)c1ccccc1OC	-2.11%
COc1ccc(NC(=O)CCCC2CCCCC2)c(OC)c1	2.43%
O=C1COc2ccc(C(=O)COC(=O)c3ccccc3Cl)cc2N1	0%
Oc1cccc(C2c3[nH]c4ccccc4c3CCN2Cc2cnn(-c3ccccc3)c2)c1 (configuration not stated)	9.57%
S=c1[nH]nc(-c2cccs2)n1/N=C/c1cn(-c2ccccc2)nc1-c1ccc(Cl)cc1	15.2% (active)
NS(=O)(=O)c1ccc2nc(NC(=O)C3=COCCO3)sc2c1	-8.75%
CC(C)c1ccc(Nc2ncccc2C#N)cc1	-9.92%
CCn1cc(NC(=O)Nc2ccc(OC)c(OC)c2)c(C(N)=O)n1	-1.66%
COc1cc(OC)cc(C(=O)NC(C(=O)N2CCC2)C(C)C)c1 (configuration not stated)	-1.01%
COc1ccc(NS(=O)(=O)c2cc(NC(=O)CC(=O)c3ccc([N+](=O)[O-])cc3)ccc2C)cc1	24% (active)
O=C(NN1C(=O)C2C3C=CC(O3)C2C1=O)c1ccncc1 (configuration not stated)	2.17%
CC1(NC(=O)CCS(=O)(=O)c2ccc(Cl)cc2)CCS(=O)(=O)C1 (configuration not stated)	1.08%
CC(=O)c1cccc(NC(=S)N2CCN(S(C)(=O)=O)CC2)c1	-1.28%
COc1cc2[nH]c(=S)n(CCN3CCCCC3C)c(=O)c2cc1OC (configuration not stated)	-1.68%
CCOc1ccc2nc(NC(=O)c3cc([N+](=O)[O-])ccc3N3CCOCC3)sc2c1	17% (active)
Cc1cccc(NC(=S)NCc2ccc3[nH]c4c(c3c2)CCCC4)c1	16.4% (active)

Structure (SMILES)	Tm shift relative to glycine control
NS(=O)(=O)c1ccc(NC(=O)COC(=O)c2ccco2)cc1	-3.86%
Cc1c(S(=O)(=O)NC(C)c2ccccc2)c(=O)n(C)c(=O)n1C (configuration not stated)	-6.52%
COCCCNC(=O)CNC(=O)c1nn(-c2ccc(OC)cc2)c(=O)c2ccccc12	-1.01%
O=C(COC(=O)C1CCN(S(=O)(=O)c2ccc3c(c2)OCCO3)CC1)Nc1ccccc1OC(F)F	10.1% (active)
O=C1COc2ccc(NC(=O)N3CCN(c4ccc(F)cc4)CC3)cc2N1	-1.31%
CCc1ccc(NC(=O)Cn2nnc(C(=O)NCc3ccc(OC)cc3)c2N)cc1	24.6% (active)
O=C(COC(=O)c1ccncc1)Nc1ccc2c(c1)OCO2	-0.26%
CC1CCCN(S(=O)(=O)c2ccc(N(C(=O)c3cnccn3)C(C(=O)NC3CCCCC3)c3cccs3)cc2)C1 (configuration not stated)	1.68%
C/C(Cl)=C\Cn1c(Nc2cccc(C)c2)nc2c1c(=O)n(C)c(=O)n2C	18.4% (active)
C[C@@H](NC(=O)OC(C)(C)C)c1nnc(S(=O)(=O)Cc2ccccc2)o1	0%
O=C(Nc1nnc(SCc2ccc(Cl)cc2Cl)s1)C1COc2ccccc2O1 (configuration not stated)	15.3% (active)
CCOC(=O)/C(C#N)=C\c1c(C)cc(C)c(COC(C)=O)c1C	-1.41%
Cc1ccc(N2C(=O)CN=C2Nc2nc(C)cc(C)n2)cc1	-1.23%
O=[N+]([O-])c1ccc(COc2ccccc2CN2CCOCC2)cc1	-1.9%
Cc1cccc(N=C2NC(=O)/C(=C/c3cn(C)c4ccccc34)S2)c1	26.7% (active)
Cc1ccc(S(=O)(=O)N2CCN(CC(=O)N/N=C/c3cc([N+](=O)[O-])ccc3Cl)CC2)cc1	19.9% (active)
Cn1ccc(=NC=C(C#N)C#N)c2ccccc21	-0.6%
N#CC1=C(N)Oc2cc(N)ccc2C1c1ccccc1 (configuration not stated)	-2.17%
COc1ccc2[nH]c(C(=O)Nc3ccccc3Cl)cc2c1	1.25%
O=C(Nc1cccnc1Cl)c1cc(-c2cccc(Cl)c2)on1	-2.35%
N#Cc1c(N)n(CCOC(=O)c2ccc(Cl)cc2)c2nc3ccccc3nc12	35.9% (active)
Cc1nn(C)c(Cl)c1CN1CCC(Oc2ccc(C(=O)N3CCCC3)cc2)CC1	12.6% (active)
CCc1ccc(-c2cc(C)no2)cc1S(=O)(=O)NCCc1ccc(S(N)(=O)=O)cc1	-4.05%

Structure (SMILES)	Tm shift relative to glycine control
Cc1ccc(-c2nnc(CN3CCN(C)CC3)o2)cc1	0.59%
CCOC(=O)c1cc2cc(C)ccc2[nH]1	0.1%
Cc1ccc(-n2c(Cc3cccs3)nnc2SCC(=O)OC(C)C)cc1	-1.71%
CCOC(=O)C1Nc2ccc(C(F)(F)F)cc2C2C=CCC12 (configuration not stated)	52.4% (active)
COc1ccc(C(C(=O)NCC2CCCO2)N(C(=O)Cn2nnc3ccccc32)c2ccc(NC(C)=O)cc2)cc1OC (configuration not stated)	1.93%
NC(=O)C(Cc1ccccc1)NC(=O)C12CC3CC(CC(C3)C1)C2 (configuration not stated)	1.38%
CC(C)Nc1nnc(SCC(=O)c2c[nH]c3ccccc23)s1	-3.26%
COc1ccc(/C=N/NC(=O)c2ccncc2)cc1CN1CCCc2ccccc21	-8.86%
CC(C)(C)C(=O)Nc1ccc(-c2cn3cccnc3n2)cc1	-0.98%
Cc1ccc(CN2CCC(N3CCC(C(=O)NCC4CCCO4)CC3)CC2)o1 (configuration not stated)	0.34%
O=C(COc1ccc([N+](=O)[O-])cc1)Nc1cccc(C(=O)Nc2ccccc2C(=O)O)c1	10.6% (active)
CC(=O)c1ccc(NC(=O)Nc2ccc([N+](=O)[O-])cc2C)cc1	7.59%
Cn1cccc1C(=O)NC(=O)COC(=O)Cc1coc2ccc3ccccc3c12	711% (active)
COc1ccccc1C(=O)NC(CCSC)C(=O)N1CCN(C(C)=O)CC1 (configuration not stated)	-1.22%
COc1cc(C(=O)Nn2c(CC(C)C)nc3ccccc3c2=O)cc(OC)c1OC	-0.54%
CCN1C(=O)[C@H]2[C@@H](c3ccc(-c4ccc(F)cc4)cc3)N[C@@](Cc3ccccc3)(C(=O)OC)[C@H]2C1=O	1.35%
O=C(N/N=C/c1ccc([N+](=O)[O-])cc1)c1c[nH]c2ccccc12	26.3% (active)
COCc1nnc(NC(=O)c2ccc3c(c2)OCO3)s1	-0.5%
O=S(=O)(Nc1ccc2cn[nH]c2c1)c1ccccc1	-1.96%
O=C(Cc1cccs1)N/N=C/c1ccc(OCc2ccccc2)cc1	2.17%
CCCn1c(N)c(N(CCOC)C(=O)C2CCCC2)c(=O)[nH]c1=O	0.34%
COc1ccc(CC(=O)N/N=C/c2cc([N+](=O)[O-])cc(Br)c2O)cc1	7.97%
CC(CNC(=O)Cn1cnc2c(OCc3ccccc3)ncnc21)c1ccccc1 (configuration not stated)	16.8% (active)

Reference: PubChem BioAssay AID1259313 (Sanford-Burnham Center for Chemical Genomics, 2017)
